High-throughput results from PubChem.
ERK EGF inh: qHTS Assay for Inhibitors of the ERK Signaling Pathway using a Homogeneous Screening Assay; Stimulation with EGF | HEK293-V1b, EGF-stimulated phospho-ERK AlphaScreen | Potency, µM (series often up to 11.5 µM), actives largely listed as inhibitors | hit rate 0.41% among 130,000 | AID 1454, 2008; active means well fitted inhibition curve with a large enough effect; further: nearly all actives have a fitted effect of over 55% in size
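Phospho-ERK1/2 measured by AlphaScreen (SureFire) after 5 min 25 nM EGF stimulation of V1b-expressing HEK293 cells preincubated 30 min at 37C with titrated compounds; data scaled to DMSO and EGF controls, Hill-fitted AC50.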
Of the large screens only hits and unclear results are named; the others gave an inactive call. This excerpt belongs to a sample that is enriched for hits.

Cc1ccc(-c2csc(NC(=O)c3cc([N+](=O)[O-])ccc3N3CCOCC3)n2)cc1	none
N=c1c2c(ncn1CCCO)Oc1cc(O)ccc1C2c1ccccc1 (stereo not given)	none
C=CCc1cccc2cc(C(=O)Nc3ccccc3C(=O)O)c(=O)oc12	none
O=C(Nc1nc2c(s1)CCCC2)c1nn(Cc2ccccc2)c(=O)c2ccccc12	none
C[C@H](NC(=O)c1[nH]cnc1C(=O)Nc1ccc(CNC(=O)OC(C)(C)C)cc1)C(=O)OCc1ccccc1	ERK EGF inh 31.6µM
O=C(O)c1cc(C(=O)C2CCCCC2)c[nH]1	none
O=C(NCCCc1nc2ccccc2[nH]1)c1ccc(F)cc1	none
CCOC(=O)C(O)(CC(=O)Nc1cc(F)ccc1C)C(F)(F)F (stereo not given)	none
CCCN1C(=O)/C(=C2\SC(=S)N(c3c(C)n(C)n(-c4ccccc4)c3=O)C2=O)c2ccccc21	none
O=C(COc1ccc(Br)cc1)N1CCN(S(=O)(=O)/C=C/c2ccccc2)CC1	none
COC1=C(Nc2ccc(OC)cc2)C(=O)c2ccccc2C1=O	ERK EGF inh 12.6µM
COC(=O)c1cccc(NC(=O)c2ccccc2)c1	none
CCOc1ccc2c(c1)-c1c(ssc1=S)C(C)(C)N2C(=O)CSC1=NCCS1	ERK EGF inh 18µM
COC(=O)c1c(NC(=O)c2ccccc2)sc2c1CC(C)(C)NC2(C)C	none
O=C1C=C(Nc2ccc(Cl)cc2)CC(c2ccco2)C1 (stereo not given)	none
COc1cc(C(=O)Nc2ccc(Cl)c([N+](=O)[O-])c2)cc(OC)c1OC	none
COc1cccc(CNc2ccc(C(=O)O)cc2)c1OCc1ccccc1	none
CC(C)CCN1CCN(Cc2ccon2)CC1CCO (stereo not given)	none
Cc1ccc(OCC(=O)NC(=S)Nc2cccc(NC(=O)c3ccccc3Cl)c2)cc1	none
COC(=O)/C(=N/Nc1ccccc1)N1CCCc2ccccc21	none
CC(CC(=O)Nc1ccccc1C(F)(F)F)c1ccccc1 (stereo not given)	none
Cc1cccn2c1nc(=S)n2C(=O)c1ccco1	none
COC(=O)c1ccc2nc(NC(=O)COC(=O)CSc3nc(C)cc(C)n3)sc2c1	none
COc1ccccc1C(=O)N=Nc1c(O)[nH]c2ccc([N+](=O)[O-])cc12	none
CN(C(=O)COC(=O)CNC(=O)c1ccccc1Cl)c1ccccc1	none
COc1ccc2[nH]c3c(N4CCc5ccccc5C4)ncnc3c2c1	ERK EGF inh 31.6µM
Nn1c(Cc2ccccc2F)n[nH]c1=S	none
c1coc(CNc2ncnc3[nH]ncc23)c1	none
CCOC(=O)N1CCc2c(sc(NC(=O)CN3CCOCC3)c2C#N)C1	none
CSc1n[nH]c2nc3c(c(=O)n12)C1(CCCCC1)Cc1ccccc1-3	none
CC(NCCc1ccc(O)cc1)C(O)c1ccc(O)cc1 (stereo not given)	none
CN(C)c1ccc(/C=C(/C(=O)c2ccc(Cl)cc2Cl)n2cncn2)cc1	none
CN(C)c1ccc(CNn2cnnc2SCC(=O)NC(C)(C)C)cc1	none
Cc1cc(/C=C2\NC(=S)N(C)C2=O)ccc1N1CCCC1	none
Cc1ccc(/C=C/C(=O)c2ccccc(=O)c2O)cc1C	none
Cc1cccc(-c2cc3nc(C)cc(C)n3n2)c1	none
CCOc1ccc(-c2cc(C(=O)NCC3CCCO3)c3ccccc3n2)cc1 (stereo not given)	none
O=C(/C=C/c1ccco1)Nc1nc(-c2ccccn2)cs1	none
CC1(C)Cc2c(c(N3CCOCC3)nc3sc(C(=O)N4CCCCC4)c(N)c23)CO1	none
O=C(c1ccc2c3n(nc2c1)-c1ccc(Cl)cc1CO3)N1CCOCC1	none
COc1cccc(/C=N/Nc2ncnc(Cl)c2N)c1O	none
CCCN1C(=O)/C(=C/c2ccc(OCC(=O)OCC)cc2)NC1=S	ERK EGF inh 32µM
O=C(Nc1ccc(OC(F)(F)F)cc1)N1CCN(c2ccnc3cc(Cl)ccc23)CC1	none
CN(C)S(=O)(=O)c1ccc(-c2csc(N/N=C/c3ccco3)n2)cc1	ERK EGF inh 20µM
O=C(CSc1nnc(Cc2ccccc2)n1-c1cccc(Cl)c1)NNC(=O)Cc1ccccc1	none
O=C1C(Cl)=C(NCCN2CCCCC2)C(=O)c2ccccc21	none
CC(C)CC(=O)/C(=C\c1ccc(Cl)cc1Cl)n1cncn1	ERK EGF inh 28µM
CN(C=[N+](C)C)c1cccc2c1C(=O)c1ccccc1C2=O	ERK EGF inh 18µM
C(=N\Nc1nc(-c2ccccc2)cs1)/c1ccncc1	none
CN(C)CCCN(C(=O)c1ccc2c(c1)CCCC2)c1nc2ccc(Cl)cc2s1	ERK EGF inh 20µM
COc1ccc(C(=O)OCC(=O)Nc2cc(C)on2)c(OC)c1OC	none
C#CCn1cc(/C=N/Nc2nc3ccccc3[nH]2)c2ccccc21	ERK EGF inh 25.1µM
Cc1nccn1CCCN1C(=O)OC2(CCCCC2)C1(C)O (stereo not given)	none
O=C(CS(=O)(=O)c1cn(Cc2ccccc2Cl)c2ccccc12)N1CCOCC1	none
Cc1ccc(NC(=O)CC(=O)c2ccc([N+](=O)[O-])cc2)cc1S(=O)(=O)Nc1cccc(Cl)c1	none
COc1ccc(N(CC(=O)Nc2cccc(C(F)(F)F)c2)S(C)(=O)=O)cc1	none
CN1CCN(c2nc3c(c(=O)n(C)c(=O)n3C)n2CCSc2nc3ccccc3s2)CC1	none
COc1ccc(Nc2c([N+](=O)[O-])ccc3c2=NC2(CCCCC2)N=3)cc1	ERK EGF inh 14µM
N#C/C(=C\c1sc(N2CCOCC2)nc1-c1ccccc1)C(=O)Nc1cccc2ccccc12	none
CCC(C)C(NC(=O)c1ccccc1NC(=O)c1ccco1)C(=O)NNC(=O)c1ccncc1 (stereo not given)	none
O=[N+]([O-])c1cccc(-c2ccc(C(=S)N3CCN(c4ccccc4)CC3)o2)c1	ERK EGF inh 25µM
O=C(CSc1nc2ccccc2c(=O)n1-c1ccccc1)N1CCc2ccccc2C1	ERK EGF inh 28µM
O=C(c1cccc(F)c1)N1CCC2(CCCN(Cc3ccccc3)C2)CC1	none
O=C(COC(=O)CNC(=O)c1ccco1)NCc1ccc(F)cc1	none
CC1(C)CC(=O)CC(C2(O)C(=O)N(Cc3ccccc3)c3ccccc32)O1 (stereo not given)	none
O=C1Nc2ccc(Br)cc2/C1=C/C1CC=CCC1 (stereo not given)	none
C=CCOc1ccc(CN(C)CC(=O)Nc2ccc3c(c2)CCC3)cc1	none
C/C(=N\N(C)C)C1=C(O)c2ccccc2C1=O	none
COc1ccc(C(CCN2CCCCC2)c2c(O)cc(OC)cc2OC)cc1 (stereo not given)	none
Oc1cccc(/C=N\Nc2nncc(-c3ccccc3)n2)c1	none
Cc1[nH]c(=O)c(C(=O)c2cc(Cl)ccc2O)cc1C(=O)O	none
Cn1nnc(NC(=O)c2ccccc2)n1	none
COc1cc(/C=C/c2cc(C(=O)O)c3ccccc3n2)cc(OC)c1O	ERK EGF inh 31.6µM
COc1cccc(/C=N/NC(=O)CNC(=O)COc2ccccc2)c1O	none
FC(F)(F)COc1ccc(-n2ccnc2)nn1	none
O=[N+]([O-])c1ccc(O)c(Nc2ncnc3ccccc23)c1	none
Cc1cnc(C)c(N2CCN(Cc3nc(-c4ccc(C)o4)oc3C)CC2)n1	none
COc1ccc2[nH]c3c(=O)n(CCCN4CCOCC4)cnc3c2c1	none
COc1cccc(N=c2oc3cc(O)ccc3cc2C(=O)NCC2CCCO2)c1 (stereo not given)	ERK EGF inh 28µM
O=C(Nc1cccc(Cl)c1N1CCCCC1)c1ccc(N2CCOCC2)c([N+](=O)[O-])c1	none
COCCOc1ccc(C(F)(F)F)cc1NC(=O)c1ccc(F)cc1	none
CCOC(=O)c1c(NC(=O)c2ccc(C)cc2)sc2c1CC(C)(C)NC2(C)C	none
